From PubChem BioAssay (EPA / NIEHS) come the findings set out here.

Molecules are shown by their SMILES. The source holds several records for some structures; these can differ, active in one and inactive in another. Calls of active or inactive are those of the source. The calls were made as follows: active = hit-call score of the fitted dose curve at least 0.9, where 1 is the maximum; inactive = score below 0.9.

Read-out in this experiment: Phosphatase and tensin (PTEN), PTEN (gene 5728)
The experiment is described as follows: LTEA_HepaRG_PTEN: Life Technologies and Expression Analysis (LTEA) Assay for Phosphatase and tensin (PTEN) using HepaRG (AID 2283523). The conditions noted are these: mRNA level, 48 h; actives raise or lower the signal. The protocol:
LTEA_HepaRG is a cell based, multiplexed-readout assay that uses HepaRG, a human liver cell line, with measurements taken at 48 hours after chemical dosing on a 96-well plate.LTEA_HepaRG_PTEN is one of 102 assay component(s) measured in the LTEA HepaRG cell culture assay. It is a marker of Cell proliferation, survival, death.Data from the assay component LTEA_HepaRG_PTEN was analyzed into 1 endpoint. This assay endpoint, LTEA_HepaRG_PTEN, was analyzed with bidirectional fitting relative to DMSO as the negative control and baseline of activity. Using a type of inducible reporter, measures of mRNA induction for gain or loss-of-signal activity can be used to understand regulation of transcription factor activity. To generalize the intended target to other relatable targets, this assay endpoint is annotated to the phosphatase intended target family, where the subfamily is dual-specific phosphatase.
A total of 1060 chemcials from the ToxCast library were tested in eight-point concentration-response experiments. Cell culture and cytotoxicity assays were conducted at Thermo Fisher Scientific's Custom Services facility (Madison, WI). A single lot of human HepaRG cells (Thermo Fisher Scientific, Frederick, MD) was used for the cell culture experiments. 96-well format collagen type I coated plates of human HepaRG cells were prepared using established methods. Briefly, cryopreserved HepaRG cells were thawed, plated at a density of approximately 100,000 cells/well in HepaRG Thaw, Plate, and General Purpose media (HPRG770, Thermo Fisher Scientific), and incubated for 48 hours. 0.5% DMSO was selected as vehicle control to balance the requisite need of DMSO in HepaRG cultures to maintain differentiation (for example, baseline metabolism, proportions of hepatocytes vs. cholangiocytes), while enabling further hepatic receptor pathway activation (for example, PXR and CAR) in response to chemical exposure. 48 hours after plating, the culture medium was replaced with HepaRG Serum-Free Incudtion Media. Cells were exposed to each test chemical in duplicate and maintained in CO2 incubators for another 48 hours. Chemical plates were thawed to room temperature and 200x concentrations of treatment groups were prepared. 8-point conentration-reponse curves were made with the highest exposure at 100 uM, followed by half-log dilutions, all in 0.5% DMSO. Each test plate contained variouse controls, induction positive controls (1mM phenobarbital), cytotoxicity positive controls ([…] aflatoxin B1), vehicle controls (0.5% DMSO), and total lysis controls (0.5% DMSO). Cell morphology images were taken using an Essen IncuCyte FLR automated microscope, with six 96-well plates imaged in about 24 minutes. Images were captured and exported and JPEG files. Spent culture media was transfered to black-well plates for the LDH assay, and remaining media was sorted at -80 C for later use. Cells were treated with RLT buffer and frozen until shipped for gene expression analysis. Total RNA was isolated from the cell suspension in 75 uL of Buffer RLT (Qiagen, Germantown, MD 20874) by Quintiles/Expression Analysis (Durham, NC) using a custom isolation procedure. Total RNA from each plate well was transferred to a preamplification plate. Fluidigm's 96.96 Dynamic ArrayTM (Fluidigm, Amsterdam, the Netherlands) technology was used for gene expression analyses by quantitative reverse transcription polymerase chain reaction (qRT-PCR, performed by Quintiles/Expression Analysis, Durham, NC)89. Standard TaqManTM Assays (Applied Biosystems/ThermoFisher Scientific, Foster City, CA) were used to assess the expression of 93 genes selected based on their selectivity and sensitivity to important hepatic receptors known to be modulated by environmental chemicals; importance in human hepatocyte functionality; and hepatotoxicity. […]
For `CC[C@H](C)[C@H]1O[C@]2(C=C[C@@H]1C)C[C@@H]1C[C@@H](C/C=C(\C)[C@@H](O[C@H]3C[C@H](OC)[C@@H](O[C@H]4C[C@H](OC)[C@@H](O)[C@H](C)O4)[C@H](C)O3)[C@@H](C)/C=C/C=C3\CO[C@@H]4[C@H](O)C(C)=C[C@@H](C(=O)O1)[C@]34O)O2` (tested in a mixture with another compound), the AC50 is 54.5 µM (active).

On to `O=C(O)COc1ccc(Cl)cc1Cl`, for which the outcome was inactive.

With `CNC(=O)Oc1ccccc1OC(C)C`, the molecule was called inactive.

On to `Oc1ccc(Cl)cc1Cc1ccccc1`, for which the result was inactive and the AC50 was 86 µM (active).

Regarding `O=[N+]([O-])c1c(Cl)c(Cl)c(Cl)c(Cl)c1Cl`, the molecule was classed as inactive.

For `O=C(O)CCCOc1ccc(Cl)cc1Cl`, the molecule was classed as inactive.

As to `O=C(Nc1ccccc1)Nc1cnns1`, the result was inactive.

`CC(C)N(C(=O)COc1nnc(C(F)(F)F)s1)c1ccc(F)cc1`: the outcome was inactive.

Turning to `Clc1ccccc1-c1nnc(-c2ccccc2Cl)nn1`, the outcome was inactive.

`CCC(C)Nc1c([N+](=O)[O-])cc(C(C)(C)C)cc1[N+](=O)[O-]` (stereo not given): the call was inactive.

Turning to `CCCN(CCOc1c(Cl)cc(Cl)cc1Cl)C(=O)n1ccnc1`, the AC50 is 79.1 µM (active).

Regarding `Cc1[nH]c(=O)n(C(C)(C)C)c(=O)c1Cl`, the molecule was called inactive.

As for `N#Cc1c(Cl)c(Cl)c(Cl)c(C#N)c1Cl`, the AC50 was 68.7 µM (active).

As for `O=C(O)C(F)(F)C(F)(F)C(F)(F)C(F)(F)C(F)(F)C(F)(F)C(F)(F)F`, the molecule was called inactive.

Take `ClC1C(Cl)C(Cl)C(Cl)C(Cl)C1Cl` (stereo not given): the result was inactive.

Consider `CN1CSC(=S)N(C)C1`, for which the molecule was classed as inactive.

Take `COc1nn(CSP(=S)(OC)OC)c(=O)s1`: the call was inactive.

In the case of `CCN(CC)C(=O)SCc1ccc(Cl)cc1`, the result was inactive.

On to `Oc1cc(Cl)ccc1Oc1ccc(Cl)cc1Cl`, for which the molecule was classed as inactive.

For `CC(C)(C)C(O)/C(=C\c1ccc(Cl)cc1Cl)n1cncn1` (stereo not given), the AC50 is 79.1 µM (active).

For `COP(=O)(OC)OC=C(Cl)Cl`, the outcome was inactive.

As to `O=C1c2ccccc2C(=O)N1SC(Cl)(Cl)Cl`, the call was inactive.

On to `CNC(=O)CSP(=S)(OC)OC`, for which the molecule was called inactive.

Regarding `CCC(C)(NC(=O)c1cc(Cl)c(C)c(Cl)c1)C(=O)CCl` (stereo not given), the AC50 was 90.8 µM (active).

Consider `CC(C)OC(=O)Nc1cccc(Cl)c1`, for which the molecule was classed as inactive.

Regarding `CC1(C)C(C=C(Cl)Cl)C1C(=O)OC(C#N)c1ccc(F)c(Oc2ccccc2)c1` (stereo not given), the call was inactive.

`O=C(NC(=O)c1c(F)cccc1F)Nc1ccc(OC(F)(F)C(F)OC(F)(F)F)c(Cl)c1` (stereo not given): the call was inactive.

For the molecule `CCOC1Oc2ccc(OS(C)(=O)=O)cc2C1(C)C` (stereo not given), the result was inactive.

As to `N#CN`, the outcome was inactive.

As for `O=S(=O)(O)C(F)(F)C(F)(F)C(F)(F)C(F)(F)C(F)(F)C(F)(F)C(F)(F)C(F)(F)F`, the call was inactive.

Consider `CNC(=O)/C=C(\C)OP(=O)(OC)OC`, for which the outcome was inactive.

As to `CC1(c2ccc(Oc3ccccc3)cc2)OC(=O)N(Nc2ccccc2)C1=O` (stereo not given), the outcome was inactive.

Consider `CCc1ccc(C(=O)NN(C(=O)c2cc(C)cc(C)c2)C(C)(C)C)cc1`, for which the molecule was classed as inactive.

In the case of `O=[N+]([O-])/N=C1\NCCN1Cc1ccc(Cl)nc1`, the molecule was classed as inactive.

Consider `CNC(=O)Oc1cccc(N=CN(C)C)c1`, for which the outcome was inactive.

`CC(C)(C)C(O)C(Oc1ccc(Cl)cc1)n1cncn1` (stereo not given): the molecule was called inactive.

For `CCOCN(C(=O)CCl)c1c(C)cccc1CC`, the molecule was called inactive.

For the molecule `OCCOc1ccccc1`, the outcome was inactive.

Regarding `C[C@H]1[C@H](c2ccc(Cl)cc2)SC(=O)N1C(=O)NC1CCCCC1`, the molecule was classed as inactive.
